Test results from PubChem BioAssay (NCATS).
Results filed as inconclusive are left out. Values without a mark were called inactive. The source made the active and inactive calls. The call rests on the fitted dose curve; in most records, active means well fitted cell-killing curve with a large enough effect; inconclusive means small, poorly fitted or top-dose-only effect; inactive means flat fitted curve, though single readings scatter.

Assay: Cellular viability qHTS for adrenocortical cancer (ACC) cell line NCI-H295R (AID 1963990); further: nearly all actives have a fitted effect of over 60% in size;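 on activity change, negative = viability loss: 0% = DMSO only wells and -100% = full killing with cytotoxic reference compound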
Settings: CellTiter-Glo ATP luminescence, 48 h; series mostly up to 46.1 µM; activity change, negative = viability loss: at the top concentration
Method in brief: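 CellTiter-Glo ATP luminescence, read 48 h after compound addition, measured viability of NCI-H295R adrenocortical cells grown serum-free with ITS. Final concentrations spanned up to 46 uM. Data normalized to DMSO and doxorubicin, fitted for IC50 and maximal response.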

Row | Structure (SMILES) | activity change, negative = viability loss | Potency
1 | COC(=O)[C@@H]1[C@H]2C[C@H]3c4[nH]c5ccccc5c4CCN3C[C@@H]2CC[C@@H]1O | -8.98% | 
2 | CCN(CC)CCNC(C(=O)OCCC(C)C)c1ccccc1 (stereo not given) | -2.42% | 
3 | CC(C)(C)C(O)/C=C/c1ccc2c(c1)OCO2 (stereo not given) | -2.46% | 
4 | Cc1ccc(C(=O)C(=O)O)cc1C | -21.1% | 
5 | O=C(/C=C/c1ccc(CN(CCO)CCc2c[nH]c3ccccc23)cc1)NO |  | 0.562 µM (active)
6 | O=C(CCCN1CC=C(n2c(=O)[nH]c3ccccc32)CC1)c1ccc(F)cc1 | 2.25% | 
7 | N#CC1(c2ccc(F)cc2)CCC(=O)CC1 | 1.33% | 
8 | COc1cc(-c2cn(C)c(=O)c3cnccc23)cc(OC)c1CN(C)C | -4.67% | 
9 | CC[C@H]1OC(=O)[C@H](C)[C@@H](O[C@H]2C[C@@](C)(OC)[C@@H](O)[C@H](C)O2)[C@H](C)[C@@H](O[C@@H]2O[C@H](C)C[C@H](N(C)C)[C@H]2O)[C@](C)(O)C[C@@H](C)C(=O)[C@H](C)[C@@H](O)[C@]1(C)O | 11.8% [at 20 µM] | 
10 | O=C(O)c1ccc(CN2CCC(CN[C@@H]3C[C@H]3c3ccccc3)CC2)cc1 | 14.5% | 
11 | Cc1cc(=O)oc2cc(O[C@@H]3SC[C@@H](O)[C@H](O)[C@H]3O)ccc12 | -4.23% | 
12 | O=S(=O)(O)c1cc(I)c(O)c2ncccc12 | 7.85% | 
13 | O=C1c2ccccc2S(=O)(=O)N1CCCCN1CCN(c2ncccn2)CC1 | 0.703% | 
14 | Cc1cc(NS(=O)(=O)c2ccc(N)cc2)no1 | -26.9% | 
15 | CC1=C(/C=C/C(C)=C/C=C/C(C)=C/C=C/C=C(C)/C=C/C=C(C)/C=C/C2=C(C)CCCC2(C)C)C(C)(C)CCC1 | -15.6% | 
